Screening data deposited in PubChem BioAssay by National Center for Advancing Translational Sciences (NCATS).
This excerpt belongs to a sample that is enriched for hits.
KDM5B inh: Primary screen for KDM5B Histone Demethylases FDH-coupled qHTS; Lysine-specific demethylase 5B (Homo sapiens), Q9UGL1; KDM5B demethylase, FDH-coupled NADH fluorescence (FDH is formaldehyde dehydrogenase); Potency, µM (top dose mostly 57.7 µM), most hits filed as inhibitors; hit rate 2.6% among 220,000; AID 1347165, 2019; active = well fitted inhibition curve with a large enough effect; also: nearly all actives have a fitted effect of over 70% in size
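KDM5BΔAP (200 nM final) in 50 mM HEPES pH 7.5, 0.01% Tween-20 was preincubated 10 min at RT with compound over a concentration range. Substrate mix (H3K4me3 12.5 µM, α-KG 25 µM, Fe²⁺, ascorbate, NAD⁺, FDH) was added, and NADH fluorescence change over 30 min gave dose-response curves.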
Of the large screens only hits and unclear results are named; the others gave an inactive call.

Cc1noc(C)c1-c1cc2cc(C(C)C)oc2c(N(C)CCN(C)C)n1	none
C#CC[N+](CC#Cc1ccccc1)(CCC)CCC	none
COc1cccc(/C(O)=C2\C(=O)C(=O)N(c3ccccn3)C2c2cccc(Br)c2)c1 (centres undefined)	none
Cn1ccc(C(=O)N2CC(COc3ccccc3)C3(C2)CN(c2ccccc2)C3)n1 (centres undefined)	none
Cc1ccc(N2C(=O)N(Cc3ccccc3)c3ccccc3S2(=O)=O)c(C)c1	none
CCNC(=O)N1CCC(Cc2ccc(C(=O)NCCN3CCCCC3)cc2)CC1	none
CCC1(CO)CCCN(CCCOc2ccc(C(N)=O)cc2)C1 (centres undefined)	none
Cc1ccc(CN(C)C(=O)c2cc3cc(F)ccc3[nH]2)c(C)c1	none
CC(C)C(=O)N1Cc2ccccc2CC2(CCCCN2Cc2ccncc2)C1 (centres undefined)	none
COc1cc(C(=O)OCc2cc(=O)n3nc(C4CCCCC4)sc3n2)cc(OC)c1OC	none
O=C(CCC[C@H]1NC[C@@H]2CC1CN(Cc1ccccc1)C2)NCCCc1ccccc1	KDM5B inh 7.1µM
Cc1cc2c(-c3ccccc3)nc(-c3c(C)noc3C)cc2[nH]1	none
Cc1cccc(CN2CCCC3(CCN(C(=O)Cc4cccnc4)C3)C2=O)c1 (centres undefined)	none
O=C(NC1CC1)C1CCN(C(=O)c2ccc(Cl)cc2Cl)CC1	none
Cc1ccc(-c2nc3cnccn3c2NCCC(=O)N2CCCCC2)cc1	KDM5B inh 32µM
COc1ccc2[nH]c3c(c2c1)CCN(C)C31CCN(C(=O)c2nccc3ccccc23)CC1	none
CCS(=O)(=O)c1nc(S(=O)(=O)c2ccc(C)cc2)c(NC2CCCC2)s1	none
COc1cccc(-c2nc3cc4c(cc3cc2CN2CCOCC2)OCO4)c1OC	none
CCOc1ccc(NC(=O)CC(C)C)c2cccnc12	none
CCOc1ccccc1NC(=O)NC1CCN(c2nc(C)cc(C)n2)CC1	none
Cc1cc(NC(=O)C(C)OC(=O)c2cc3c(s2)CCCC3)no1 (centres undefined)	none
CS(=O)(=O)c1ccc(CN2CCC[C@H]2c2nc(-c3ccc(-c4ccncc4)nc3)no2)cc1	none
COc1ccc(-c2cn3cc(C(=O)NCC(N)=O)nc3c(=O)n2CC2CC2)c(F)c1	none
O=C(CCc1ncc(-c2ccc(F)cc2F)o1)Nc1ccc(N2CCOCC2)cc1N1CCOCC1	none
CNC(=O)c1cccc(-c2cnc3[nH]cc(CC(=O)NC4CCC4)c3c2)c1	none
Cc1ccc(OCCNC(=O)c2cc(C3CC3)nc3ccccc23)cc1	none
O=C(NCc1ccccn1)c1ccc(-c2ccc(N3CCCCC3)nc2)cc1	KDM5B inh 15.8µM
Fc1ccc(Nc2ncnc3onc(-c4ccc(Cl)cc4)c23)cc1	none
Cc1ccc(S(=O)(=O)N2CCCC(CCC(=O)N3CCOCC3)C2)cc1 (centres undefined)	none
O=C(Cc1cccs1)Nc1ccc2c(c1)OCCCO2	none
CCCc1noc(-c2ccn3c(CNC(=O)c4ccccc4OCC)nnc3c2)n1	KDM5B inh 10µM
COc1ccc(CNC(=O)N2CCN(S(=O)(=O)c3c(Cl)cccc3Cl)CC2)cn1	none
Cc1ccc(C(=O)NC[C@H]2O[C@@H](CC(=O)NCCN3CCOCC3)[C@H](O)[C@@H]2O)cc1	none
COCCNC(=O)c1cc(C)nc2onc(C3CCCNC3)c12 (centres undefined)	none
Cc1nn2c(c1-c1ccccc1OCc1ccccc1)N(C(=O)COc1ccccc1C(N)=O)CCC2	none
CCOC(=O)c1cn(C)nc1S(=O)(=O)N1CCCC1	none
CN(C)c1cccc(-c2cnc(NC(=O)c3ccncc3)c3c2CCO3)c1	none
COc1ccc(OCc2ccc(C(=O)O)o2)cc1	none
Cc1cn2nc(C(=O)NCc3ccc(Br)cc3)cc2c(N2CCCC2)n1	KDM5B inh 28µM
O=C1Nc2ccc(-c3ccc(F)cc3F)cc2C(=O)N2CC[C@H](NC(=O)N3CCOCC3)[C@@H]12	none
CCCOc1ccc(C[N+](C)(C)C)cc1C[N+](C)(C)C	none
COc1ccc(Nc2ccc3c(n2)CN(Cc2nc4ccccc4s2)C(=O)CO3)cn1	none
COCC(=O)N[C@H]1CCN2C(=O)c3cc(-c4ccc(F)cc4F)ccc3NC(=O)[C@@H]2C1	none
Cc1nc(CN2Cc3nc(-c4ccccc4)ccc3OCC2=O)cs1	none
COc1ccccc1N1CCCc2ncc(C(=O)NCCc3c[nH]c4ccccc34)cc21	KDM5B inh 28µM
COc1ccc(C)cc1Nc1nc2ccccc2nc1NS(=O)(=O)c1cccc2nsnc12	none
CCN(Cc1ccccc1)CC(O)COCc1ccc(OC)c(OC)c1 (centres undefined)	none
N#Cc1cccc(CN2CC(COc3ccccc3)C3(C2)CN(c2ccccc2)C3)c1 (centres undefined)	KDM5B inh 40µM
CCCCn1nc(C(=O)NCC(F)(F)F)c2ccccc2c1=O	none
Cc1ccc(OCCN(C)C(=O)c2cc(=O)[nH]c3ccccc23)cc1	none
Cc1nn2c(c1-c1ccccc1OCc1ccccc1)N(C(=O)CN1CCOCC1)CCC2	none
COc1ccccc1N1CCCc2ncc(C(=O)NCCOc3ccccc3)cc21	none
CN1CC2(CCN(Cc3ccccn3)CC2)CC1C(=O)N1CCOCC1 (centres undefined)	KDM5B inh 20µM
CC(C)(C)c1cc(N/C=C/C(=O)C(F)(F)F)cc(C(C)(C)C)c1	none
COCCNC(=O)Cc1c[nH]c2ncc(-c3ccc(OC)cc3)cc12	KDM5B inh 35µM
CCOC(=O)C(=O)CC(=O)c1ccc(Cl)cc1Cl	none
Cc1cc(-c2cnc(Nc3ccc(F)cc3)c3c2CCO3)ccn1	KDM5B inh 13µM
CCCCc1cc(=O)oc2cc(OCC(=O)NCc3ccncc3)c(Cl)cc12	none
COc1ccc(C(=O)N[C@H]2C[C@H]3C(=O)Nc4ccc(-c5cccs5)cc4C(=O)N3C2)cc1	KDM5B inh 35.5µM
COc1ccc(C(C)=O)c(OC(=O)c2cc(F)c(F)cc2Cl)c1	none
COC(=O)c1ccc2c(c1)nc1n2[C@@H](CNCc2ccc(F)c(F)c2)COC1	none
COc1ccccc1C(=O)NCc1nnc2cc(-c3nc(C(C)C)no3)ccn12	KDM5B inh 22µM
CS(=O)(=O)N[C@H]1CCN2C(=O)c3cc(Br)ccc3NC(=O)[C@@H]2C1	none
O=C1NC2(CCN(C(=O)c3ccccc3)C2)N=C1c1ccccn1 (centres undefined)	none
CN1CCN(CCNC(=O)c2ccc(-c3ccc(N4CCCCCC4)nc3)cc2)CC1	KDM5B inh 22.4µM
O=C(Nc1ccc2oc(-c3ccc(F)cc3)cc(=O)c2c1)c1cccs1	none
CCc1ccc(CNC(=O)c2c(C)oc3ncnc(N4CCCCC4)c23)cc1	none
COc1ccccc1N1CCCc2ncc(C(=O)N3CCCC[C@@H]3Cc3ccccc3)cc21	KDM5B inh 25µM
Cc1cc(Cl)ccc1NC(=O)c1cc2ccccn2n1	none
O=C(O)C12CC3CC(C(=O)O)(C1)CC(C(=O)O)(C3)C2	none
C#CCNC(=O)[C@@H]1Cc2cn(Cc3cc(C)on3)c3cccc(c23)[C@H](CC(C)C)N1	KDM5B inh 32µM
CCC(=O)N1Cc2ccccc2CC2(CCCN(CC3CCNCC3)C2)C1 (centres undefined)	none
O=C(O)c1ccc(COc2ccccc2/C=N/O)cc1	none
Cc1cc(SCC(=O)Nc2ccc(Cl)cc2)nc2ccccc12	none
CN(C)CCNC(=O)c1ccc(-c2ccc(N3CCCCCC3)nc2)cc1	KDM5B inh 25µM
O=C(N[C@H](Cc1ccncc1)C1CC(O)C1)c1cccn2cnnc12 (some centres undefined)	KDM5B inh 22µM
Cc1nn2c(c1-c1cccnc1N1CCOCC1)N(CC1CC1)CCC2	KDM5B inh 35.5µM
COc1ccccc1-c1cnc(NCc2ccccc2)c2c1CCO2	KDM5B inh 35µM
Cc1[nH]c(-c2ccccc2)nc1C(=O)N[C@H](c1cnn(C)c1)C1CC(O)C1 (some centres undefined)	none
